Out of some 39,000 compounds screened, about 3,300 (8.5%) were called active. This excerpt belongs to a sample that is enriched for actives.

These results are taken from the antibiotic and cytotoxicity screens of Wong et al. (2023).

The test system of this assay is HepG2. Briefly: cytotoxicity call (relative viability < 0.9). The conditions noted are these: 10 µM.
Take `C=c1cc(C)ccc1=C1NN=C(NC(C)=O)O1`: the cytotoxicity call was “inactive”.

Take `O=c1nc[nH]c2ncccc12`: the cytotoxicity call was “inactive”. Next, `C[C@@H]1CN([C@@H](C)CO)C(=O)c2cccc(NC(=O)Nc3ccc(C(F)(F)F)cc3)c2O[C@H]1CN(C)C(=O)NC1CCCCC1`: “active”; `COc1ccccc1CNC(=O)C[C@@H]1C[C@H]2c3cc(NC(=O)Nc4ccc(C(F)(F)F)cc4)ccc3O[C@H]2[C@@H](CO)O1`: “active”. The result for `O=C(C[C@@H]1CC[C@@H]2[C@H](COC[C@@H](O)CN2C(=O)Nc2ccc(Cl)c(Cl)c2)O1)NCc1ccncc1` reads “active”; that for `Cc1noc(C)c1NC(=O)N(C)C[C@H]1OCCCC[C@@H](C)Oc2ccc(NC(=O)Nc3cccc4ccccc34)cc2C(=O)N([C@@H](C)CO)C[C@H]1C`, “inactive”. As for `C[C@@H]1CN([C@@H](C)CO)C(=O)Cc2cc(NC(=O)Nc3ccc(C(F)(F)F)cc3)ccc2O[C@@H]1CN(C)S(C)(=O)=O`, the cytotoxicity call was “inactive”. Regarding `C[C@@H]1CCCCO[C@H](CN(C)C(=O)Nc2ccc(C(F)(F)F)cc2)[C@@H](C)CN([C@@H](C)CO)C(=O)c2cc(NC(=O)c3ccccc3)ccc2O1`, the cytotoxicity call is “inactive”. Regarding `COc1ccc(CNC(=O)C[C@H]2CC[C@H]3[C@@H](COc4ccc(NC(=O)C5CC5)cc4C(=O)N3C)O2)cc1`, the cytotoxicity call is “inactive”. `O=C(C[C@@H]1C=C[C@H](NS(=O)(=O)c2ccc(F)cc2)[C@H](CO)O1)N1CCC(Cc2ccccc2)CC1`: the cytotoxicity call is “inactive”. The result for `COC(=O)[C@@H]1[C@@H](CO)[C@@H]2Cn3c(cccc3=O)[C@@H]2N1C(=O)C1CC1` reads “inactive”; that for `CC(C)(N)c1cc(C(=O)N[C@@H]2CCc3ccc(Oc4ccnc5c4CCC(=O)N5)cc3C2)cc(C(F)(F)F)c1`, “active”; that for `C[C@@H]1CCCCO[C@@H](CN(C)CC2CC2)[C@@H](C)CN([C@H](C)CO)C(=O)c2cc(NC(=O)Nc3ccccc3)ccc2O1`, “inactive”. In the case of `C[C@@H]1CN([C@H](C)CO)C(=O)c2cc(NC(=O)Cc3ccccc3)ccc2O[C@@H]1CN(C)Cc1ccc(Oc2ccccc2)cc1`, the cytotoxicity call was “inactive”. The result for `CN(Cc1cnc2nc(N)nc(N)c2n1)c1ccc(C(=O)NC(CCC(=O)O)C(=O)O)cc1.O` (configuration not stated) reads “active”; that for `COc1ccc2c3c([nH]c2c1)[C@@H](CO)N(C[C@]13CCN(CC1)CC1CCCCC1)C(=O)Nc1cccc(c1)F`, “active”; that for `C[C@H]1CN([C@@H](C)CO)S(=O)(=O)c2ccc(C#Cc3ccncc3)cc2O[C@H]1CN(C)C(=O)c1ccncc1`, “active”.

As for `C[C@H](CO)N1C[C@H](C)[C@@H](CN(C)C(=O)NC2CCCCC2)Oc2cc(-c3cccnc3)ccc2S1(=O)=O`, the cytotoxicity call was “inactive”. Turning to `C[C@H](CO)N1C[C@H](C)[C@@H](CN(C)C(=O)N[C@H](C)c2ccccc2)OCc2ccccc2-c2c(n(C)c3ccccc23)C1=O`, the cytotoxicity call is “inactive”. As to `CN(C)CC#Cc1ccc([C@H]2[C@H](CO)N3C(=O)CN(C(=O)CN(C)C)C[C@@H]23)cc1`, the cytotoxicity call was “inactive”. With `C[C@H](CO)N1C[C@H](C)[C@H](CN(C)C(=O)NC2CCCCC2)Oc2ccc(NC(=O)Nc3cccc4ccccc34)cc2C1=O`, the cytotoxicity call is “inactive”.

`C[C@H]1CN([C@@H](C)CO)C(=O)Cc2cc(NC(=O)Nc3ccc(C(F)(F)F)cc3)ccc2O[C@@H]1CN(C)Cc1ccc(Cl)c(Cl)c1`: the cytotoxicity call is “inactive”. Next, `Cc1nnc(N2CCC[C@]3(CN(C(=O)CO)CCO3)C2)o1`: “inactive”; `C[C@@H]1CN([C@H](C)CO)C(=O)c2cccc(NC(=O)CCCCCC(=O)Nc3ccccc3N)c2O[C@@H]1CN(C)Cc1ccc(-c2ccccc2)cc1`: “active”. With `COc1ccc(NC(=O)Nc2ccc3c(c2)C(=O)N([C@H](C)CO)C[C@H](C)[C@@H](CN(C)C(=O)Nc2cccc4ccccc24)O3)cc1`, the cytotoxicity call is “inactive”. With `C[C@H](CO)N1C[C@H](C)[C@H](CN(C)C(=O)Nc2ccc(F)cc2)OCCCC[C@H](C)Oc2ccc(NC(=O)c3ccncc3)cc2C1=O`, the cytotoxicity call is “inactive”. On to `CC(C)NC(=O)N(C)C[C@@H]1Oc2c(NS(=O)(=O)c3ccccc3)cccc2C(=O)N([C@@H](C)CO)C[C@@H]1C`, for which the cytotoxicity call is “inactive”.

Take `Cc1ccc(S(=O)(=O)N(C)C[C@H]2Oc3ccc(NC(=O)Nc4cccc5ccccc45)cc3CC(=O)N([C@H](C)CO)C[C@H]2C)cc1`: the cytotoxicity call was “inactive”. For `C[C@@H]1CN([C@@H](C)CO)S(=O)(=O)c2ccc(C#Cc3ccncc3)cc2O[C@H]1CN(C)C(=O)c1ccncc1`, the cytotoxicity call is “inactive”. For the compound `CO[C@@H]1CN(C)C(=O)c2cc(NS(C)(=O)=O)ccc2OC[C@H](C)N(C(=O)C2CCCCC2)C[C@H]1C`, the cytotoxicity call is “inactive”. As for `O=c1[nH]cc(Nc2ccccc2)c(=O)[nH]1`, the cytotoxicity call was “inactive”.

Regarding `Cc1noc(C)c1S(=O)(=O)N(C)C[C@@H]1Oc2ccc(N(C)C)cc2CC(=O)N([C@@H](C)CO)C[C@H]1C`, the cytotoxicity call is “inactive”. Turning to `C[C@@H]1CN([C@@H](C)CO)C(=O)c2cc(NC(=O)Nc3ccccc3)ccc2O[C@@H](C)CCCCO[C@@H]1CN(C)CC1CCCCC1`, the cytotoxicity call was “active”.

As for `C[C@H]1CN([C@@H](C)CO)C(=O)c2cccc(NC(=O)Nc3cccc4ccccc34)c2O[C@H]1CN(C)C(=O)Nc1ccccc1`, the cytotoxicity call was “inactive”. For the compound `COc1ccc(NC(=O)N(C)C[C@@H]2Oc3ccc(NS(=O)(=O)c4c(C)noc4C)cc3C(=O)N([C@@H](C)CO)C[C@@H]2C)cc1`, the cytotoxicity call was “active”. The result for `CC(C)NC(=O)Nc1ccc2c(c1)C(=O)N([C@H](C)CO)C[C@@H](C)[C@H](CN(C)S(C)(=O)=O)OCCCC[C@H](C)O2` reads “inactive”; that for `Cc1noc(C)c1NC(=O)N(C)C[C@H]1Oc2c(NC(=O)C3CC3)cccc2C(=O)N([C@H](C)CO)C[C@H]1C`, “inactive”; that for `CC(C)NC(=O)Nc1ccc2c(c1)C(=O)N([C@H](C)CO)C[C@@H](C)[C@@H](CN(C)C(=O)Nc1ccc3c(c1)OCO3)O2`, “inactive”. Consider `C[C@@H]1CCCCO[C@@H](CN(C)Cc2ccccc2)[C@H](C)CN([C@@H](C)CO)C(=O)c2cc(NC(=O)Nc3cccc4ccccc34)ccc2O1`, for which the cytotoxicity call is “inactive”. On to `C[C@H]1CCCCO[C@H](CN(C)Cc2ccc3c(c2)OCO3)[C@@H](C)CN([C@@H](C)CO)C(=O)c2cc(NC(=O)NC3CCCCC3)ccc2O1`, for which the cytotoxicity call was “inactive”. For `CC(C)c1cn(CC[C@@H]2CC[C@H](N)[C@@H](CO)O2)nn1`, the cytotoxicity call was “inactive”. In the case of `Nc1ccc(-n2cc(CCC(=O)NO)nn2)cc1`, the cytotoxicity call was “inactive”.

Take `C[C@@H]1CCCCO[C@@H](CN(C)S(=O)(=O)c2ccc(F)cc2)[C@@H](C)CN([C@H](C)CO)C(=O)c2cc(NS(C)(=O)=O)ccc2O1`: the cytotoxicity call was “inactive”. Regarding `Cc1ccc(S(=O)(=O)Nc2ccc3c(c2)CC(=O)N([C@H](C)CO)C[C@H](C)[C@@H](CN(C)Cc2ccc(C(F)(F)F)cc2)O3)cc1`, the cytotoxicity call is “inactive”. The result for `CCCC(=O)Nc1ccc2c(c1)C(=O)N(C)C[C@@H](OC)[C@H](C)CN(Cc1ccc(-c3ccccn3)cc1)[C@@H](C)CO2` reads “inactive”; that for `Cc1noc(C)c1S(=O)(=O)Nc1ccc2c(c1)C(=O)N([C@H](C)CO)C[C@@H](C)[C@@H](CN(C)S(=O)(=O)c1ccccc1)O2`, “inactive”; that for `C[C@@H]1CN([C@@H](C)CO)C(=O)c2c(c3ccccc3n2C)-c2ccccc2CO[C@H]1CN(C)Cc1ccc(Cl)c(Cl)c1`, “inactive”.

Regarding `C[C@@H]1CN([C@H](C)CO)C(=O)c2cccc(NS(=O)(=O)c3ccccc3)c2O[C@H]1CN(C)S(=O)(=O)c1cccs1`, the cytotoxicity call is “inactive”. Next, `CC(C)NCC(O)COc1cccc2[nH]ccc12` (configuration not stated): “inactive”. `Cc1noc(C)c1NC(=O)Nc1ccc2c(c1)C(=O)N([C@@H](C)CO)C[C@@H](C)[C@H](CN(C)Cc1ccccc1)OCCCC[C@H](C)O2`: the cytotoxicity call was “inactive”. Next, `COC(=O)CCCCCNc1n[nH]c(=O)[nH]c1=O`: “inactive”; `CN1CCN(C(=O)C[C@H]2CC[C@@H]3[C@H](COC[C@H](O)CN3C(=O)C3CCOCC3)O2)CC1`: “inactive”; `C[C@@H]1CCCCO[C@@H](CN(C)C(=O)C2CCCCC2)[C@H](C)CN([C@H](C)CO)C(=O)c2cc(NC(=O)c3ccncc3)ccc2O1`: “inactive”. The result for `C[C@H](CO)N1C[C@H](C)[C@H](CN(C)Cc2ccc(-c3ccccc3)cc2)Oc2ccc(NC(=O)Cc3ccccc3)cc2CC1=O` reads “inactive”. For `C[C@@H]1CCCCO[C@H](CN(C)Cc2ccc3c(c2)OCO3)[C@@H](C)CN([C@H](C)CO)C(=O)c2cc(NC(=O)Nc3ccccc3)ccc2O1`, the cytotoxicity call is “inactive”. As for `COCC(=O)Nc1ccc2c(c1)OC[C@@H](C)N(C(=O)Cc1cccnc1)C[C@H](C)[C@@H](OC)CN(C)C2=O`, the cytotoxicity call was “inactive”. Next, `COc1ccc(S(=O)(=O)N(C)C[C@H]2Oc3c(NC(=O)c4ccncc4)cccc3C(=O)N([C@@H](C)CO)C[C@H]2C)cc1`: “active”.

As to `C[C@@H]1CCCCO[C@@H](CN(C)CC2CCCCC2)[C@@H](C)CN([C@H](C)CO)C(=O)c2cc(NC(=O)Nc3ccccc3)ccc2O1`, the cytotoxicity call was “active”. Turning to `C[C@H]1CCCCO[C@H](CN(C)S(=O)(=O)c2ccc(Cl)cc2)[C@@H](C)CN([C@@H](C)CO)C(=O)c2cc(NC(=O)Nc3ccc(F)cc3)ccc2O1`, the cytotoxicity call was “inactive”. Take `C[C@H](CO)N1C[C@H](C)[C@@H](CN(C)Cc2ccc(C(F)(F)F)cc2)Oc2ccc(NC(=O)Nc3cccc4ccccc34)cc2C1=O`: the cytotoxicity call was “inactive”. Consider `O=c1oc2c(O)c(O)cc3c(=O)oc4c(O)c(O)cc1c4c23`, for which the cytotoxicity call was “active”. With `CN(C)CCN1C(=O)CO[C@H]2CN(C(=O)NCc3cccnc3)C[C@@H]21`, the cytotoxicity call is “inactive”.
